Source: PubChem (several laboratories)
Sampled rows, rich in hits. Any-hit rate of the full collection: about 1.9%.
GRK2 inh – inhibitors of human GRK2 displacing RNA aptamer | bead flow cytometry, FAM-aptamer displacement from GRK2 | AID 488847 | inhibition of aptamer binding, % at 10 µM | P25098 | 0.59% of 330,000 active;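 active = inhibition of aptamer binding above 40%, roughly 3 SD of noise, on plates passing a quality check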;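 note: median bead fluorescence of bound FAM aptamer so fluorescent compounds give negative values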
eIF4H FP inh – inhibitors of RNA binding by human eIF4H. Q15056. eIF4H fluorescence polarization binding assay. inhibition, % at 35 µM. 0.94% of 290,000 active. AID 2012;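 note: calls also rest on retests at 20 µM and on dose response follow-up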
PABP FP inh – blocks human PABP binding to poly(A) RNA; fluorescence polarization; inhibition, % at 35 µM; 1% of 290,000 active; AID 2014;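 note: calls also rest on retests at 20 µM and on dose response follow-up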
PABP1 MLLE inh – blocks PAM2 peptide binding to the PABP1 MLLE domain; GST-MLLE / FITC-PAM2 fluorescence polarization; P11940; 0.36% of 360,000 active; AID 588489; inhibition, % at 20 µM; in the data active = inhibition above about 35%, passing the limit was not always enough;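 note: plate controls were DMSO wells with GST-MLLE for no effect and wells lacking GST-MLLE protein for full effect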
PERK inhibitor – human PERK inhibition, primary cell-based screen; Q9NZJ5; CHO PERK-DD fusion, SEAP luminescence translation reporter; inhibition, % at 5.6 µM; 0.17% of 220,000 active; AID 1416;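 active = inhibition above the mean inhibition of all tested compounds plus 3 SD, set separately per screening campaign, cut at about 2.9% in these data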;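 note: PERK kinase domain activated by AP20187 dimerizer at 100 nM; 0% = DMSO with dimerizer and 100% = rapamycin at 8.4 µM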
GRK2 inh confirm – confirmation of human GRK2 inhibitors displacing RNA aptamer | bead-bound GRK2, FAM-aptamer displacement, flow cytometry | shares compounds with GRK2 inh | 4% of 2,000 active | aptamer displacement, % at 10 µM;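 active = aptamer displacement above 40%, near three times the noise of non-fluorescent compounds, on plates passing quality checks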;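 note: negative values mostly reflect intrinsic compound fluorescence rather than true enhancement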
Aptamer quench SP – counter-screen for GRK2 aptamer inhibitors: fluorescent aptamer quenchers. shares compounds with GRK2 inh. Carboxyfluorescein RNA aptamer on beads, flow cytometry quenching; hits give low values. fluorescence response (% of DMSO), % at 10 µM. 2,000 tested, under 10 active. AID 504580;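 active = compounds that quench the bead-bound fluorescent RNA probe, cutting fluorescence to under half of the solvent control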;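 note: counterscreen run without GRK2 so only probe quenching by compound is measured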
GRK2 confirm 2 – human GRK2 inhibition confirmation, cherry pick 2 | shares compounds with GRK2 inh | bead-bound GRK2, FAM-aptamer displacement, flow cytometry | inhibition of aptamer binding, % at 10 µM | 360 tested, under 10 active | AID 504782;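 active = inhibition of aptamer binding above 40%, about triple the noise seen with nonglowing compounds, on plates passing quality control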;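 note: negative values mostly come from compounds that fluoresce themselves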
Aptamer quench3 – counter-screen for GRK2 aptamer inhibitors: fluorescent aptamer quenchers; change in fluorescence (kMESF span), kMESF (concentration not given with the values); shares compounds with GRK2 inh; Streptavidin beads, FAM-RNA aptamer fluorescence quenching, flow cytometry; 25 tested, under 10 active;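 active = compounds quenching the bead-bound labeled aptamer, with fluorescence dropping by more than 37 kMESF over the dose range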
FAM quench CP2 – quenches fluorescent RNA aptamer, GRK2 hit artifact | shares compounds with GRK2 inh | carboxyfluorescein RNA aptamer beads, flow cytometry quenching; hits give low values | fluorescence response vs DMSO, % at 10 µM | 360 tested, under 10 active;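 active = response vs DMSO under 50%, meaning signal dropped by over half, treated as fluorescence quencher; inconclusive = no clear call, values can overlap the other calls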;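 note: labelled aptamer on streptavidin beads without GRK2 as a quench counter-screen; 100% = bead fluorescence of DMSO wells and lower means quenching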
FAM quench DR – aptamer fluorescence quenching in GRK2 powder counter-screen | Bead-bound FAM RNA aptamer fluorescence quenching, flow cytometry; hits give low values | shares compounds with GRK2 inh | 35 tested, under 10 active | fluorescence ratio to DMSO, % at 11.1 µM;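 active = compounds that dim the fluorescent label, raw bead signal shifting by over 33 units between lowest and highest dose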
* hit, by the source's call; ? = inconclusive; · = no result shown. Unless noted, the rule behind the calls is not given here.

SMILES	GRK2 inh	eIF4H FP inh	PABP FP inh	PABP1 MLLE inh	PERK inhibitor	GRK2 inh confirm	Aptamer quench SP	others
OC1CCN(C(=S)NCCc2ccccc2)CC1	0	-10	1	-120	0	·	·
O=C1CC(c2ccccc2)c2cc(O)ccc2O1 (stereo not drawn)	0	4	8	10	0	·	·
CCC1CCCCN1CCCNC(=O)C1CCN(S(=O)(=O)N2CCCCC2)CC1 (stereo not drawn)	15	4	11	8	0	-41	112
O=C(CSc1nc2ccccc2[nH]1)NCc1ccco1	2	4	6	-4	0	·	·
COc1cccc(N=C2CC(C)(C)CC(=O)/C2=C(/O)c2ccccc2)c1	95*	9	0	13	2	5	99
CC(C)Nc1nc(NCCOc2ccccc2)c2sccc2n1	·	·	·	-10	·	·	·
COCCN1C(=O)N[C@@H](c2cccc(F)c2)C(C(=O)OC)=C1C	91*	0	2	2	·	0	105
CC(=O)NCCN1C(=O)S/C(=C\c2cccs2)C1=O	79*	11	9	30	0	-2	101
O=C(NCC1CCCO1)c1cccc(NC(=O)c2ccco2)c1 (stereo not drawn)	0	-9	-2	-8	-1	-1	111
Nc1nn(-c2ccccc2)c2ccc([N+](=O)[O-])cc12	75*	-3	1	-2	·	2	85
C=CCNc1nc2cc(-c3ccc(C(=O)N4CCOCC4)cc3)sc2c(=O)n1C	·	·	·	-2	·	·	·
Cn1nccc1C(=O)N1CCN(S(=O)(=O)c2ccc(Br)s2)CC1	0	-2	-1	1	·	·	·
C[C@@H]1CN([C@H](C)CO)C(=O)c2cc(-c3ccc(C(=O)N(C)C)cc3)cnc2O[C@@H]1CN(C)C(=O)c1cccnc1	·	·	·	5	·	·	·
Cc1nn(-c2ccccc2)c2c1C(=O)N(Cc1ccccc1)C(=O)C(C)(C)C2	44*	3	3	-5	-1	-1	95
O=C1NCCN(Cc2ccc(-c3ccccc3)cc2)C1CC(=O)N1CCN(CCO)CC1 (stereo not drawn)	100*	26	17	23	0	0	81
COc1ccc2c(c1)O/C(=C\c1ccco1)C2=O	0	50	42	-13	1	·	·
O=C(O)c1ccc(-n2cccc2/C=N\NC(=O)c2cc3cc(Br)ccc3o2)cc1	58*	86*	80*	-7	-1	35	97
CC(C)(O)C(=O)N=Nc1c(O)[nH]c2ccccc12	0	-1	-6	-2	0	·	·
Cc1ccc(S(=O)(=O)N2CCC[C@H]2C(=O)NC2CCCCC2)cc1	·	·	·	2	·	·	·
O=C(C1CCN(S(=O)(=O)N2CCC3(CC2)OCCO3)CC1)N1CCc2ccccc2C1	2	-13	-5	8	-1	·	·
CN1CCC(N(C)S(=O)(=O)c2ccc(NC(=O)COc3ccc(F)cc3)cc2)CC1	0	·	·	-131	·	·	·
O=S(=O)(Cc1ccc(Cl)cc1)Oc1ccc(Cl)cc1	·	·	·	-15	·	·	·
COc1cccc(NC(=O)CCNS(=O)(=O)c2cccc3nonc23)c1	0	3	13	5	·	·	·
CC(C)C[C@H](NC(=O)C1CCN(C(=O)[C@H](Cc2ccccc2)NC(=O)OC(C)(C)C)CC1)C(=O)O	0	-13	0	-9	·	·	·
O=C1OC(c2ccccc2)=N/C1=C\C=C\c1ccco1	3	5	7	-9	1	·	·
SMILES	GRK2 inh	eIF4H FP inh	PABP FP inh	PABP1 MLLE inh	PERK inhibitor	GRK2 inh confirm	Aptamer quench SP	others
CCOC(=O)c1cnc2cc(F)c(F)cc2c1N1CCOCC1	1	-1	-1	7	·	·	·
COc1cccc(CN(C)C(=O)c2ccc(S(=O)(=O)Nc3cccc(C)c3C)cc2)c1OC	·	·	·	-8	·	·	·
Cc1cc2nnc(SCC(=O)N(C)C3CCS(=O)(=O)C3)n2c2ccccc12 (stereo not drawn)	1	2	8	-58	1	·	·
c1ccc(CN(CC2=NCCN2)c2ccccc2)cc1	0	0	-6	-17	1	2	100
COC(=O)CCC(=O)Nc1c(C)n(C)n(-c2ccccc2)c1=O	0	1	4	-9	0	·	·
CC(=O)c1ccc(NC(=O)CCS(=O)(=O)c2ccc3c(c2)n(C)c(=O)c(=O)n3C)cc1	48*	2	-5	3	·	36	105	GRK2 confirm 2=26;FAM quench CP2=99
CCOc1ccccc1N1CCN(C(=O)C2=CC=CN3CCS(=O)(=O)N=C23)CC1	0	·	·	-106	·	·	·
COc1ccc(C)cc1N1CC(C(=O)Nc2ccccc2N2CCCCC2)CC1=O (stereo not drawn)	78*	·	·	-2	·	-2	97
Cc1ccc(C)c(NC(=S)NCC(c2ccccc2)N(C)C)c1 (stereo not drawn)	0	2	2	-7	-1	·	·
NC(=O)c1ccsc1NC(=O)COC(=O)c1ccc([N+](=O)[O-])o1	80*	·	·	15	·	-3	99
Cn1c(COc2ccccc2O)[n+](C)c2ccccc21	1	-12	9	4	·	·	·
COC(=O)C(Cc1ccccc1)NC(=O)CC(C)CC(=O)Nc1ccc(C)cc1 (stereo not drawn)	46*	-10	-5	4	·	1	100
CCOC(=O)c1c(NC(=O)C2CCCCC2C(=O)O)sc2c1CCCCC2 (stereo not drawn)	0	5	21	5	2	·	·
O=C(O)c1ccc(NC(=O)C2(c3ccccc3)CCCC2)cc1	0	-7	10	3	2	·	·
CCN(CC)CCOC(=O)c1ccc(N/C=C(/C#N)c2nc(-c3cc4ccccc4oc3=O)cs2)cc1	100*	-34	-50	-32	·	97*	38*
O=C(CCS(=O)(=O)c1ccc(Br)cc1)Nc1ccc(Br)cc1F	70*	?	?	-5	2	·	·	GRK2 confirm 2=0;Aptamer quench3=-2.3;FAM quench CP2=100;FAM quench DR=98
COc1ccc2c(c1)CCc1c(C(=O)NCCCn3ccnc3)noc1-2	51*	-12	-7	-3	-1	-6	98
